Data on 49 compounds can be found in PubChem BioAssay AID493131 (Broad Institute, 2011).

Out of some 340,000 compounds screened, about 3,300 (0.97%) were called active. Only a selection was taken, and actives are over-represented in it overall. A number with no mark means an inactive call.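 Rule for the calls: active = mean activation above about 17%, with every replicate also reaching it (limit read from the data, passing the limit was not always enough); inconclusive = only one of the two conditions met; inactive = the rest.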

Protein FosB (Mus musculus), sequence (P13346 whole entry, looked up): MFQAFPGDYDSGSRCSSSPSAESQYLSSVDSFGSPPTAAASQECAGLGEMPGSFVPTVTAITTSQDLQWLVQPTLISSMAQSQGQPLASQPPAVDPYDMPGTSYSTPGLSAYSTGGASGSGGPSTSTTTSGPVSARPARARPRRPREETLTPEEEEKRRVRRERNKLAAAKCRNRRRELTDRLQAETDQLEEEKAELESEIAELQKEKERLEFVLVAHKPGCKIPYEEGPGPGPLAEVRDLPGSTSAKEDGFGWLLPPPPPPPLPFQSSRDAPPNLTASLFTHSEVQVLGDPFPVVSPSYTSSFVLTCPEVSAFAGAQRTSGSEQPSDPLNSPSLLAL

This test concerns the target Protein FosB (Mus musculus) (UniProt P13346). The test is described as follows: activators of delta FosB homodimer, primary screen, biochemical, fluorescence polarization, TAMRA-CDK5 oligo, single point (AID 493131).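 Note: fluorescence polarization rise as delta FosB binds a TAMRA Cdk5 AP-1 oligo.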 The settings on record: purified delta FosB, at 25 µM, stronger effect = higher value, percent of positive-control signal above neutral wells.
Turning to `CN(C)NC(=O)C(NC(=O)c1ccc(N)cc1)C12CC3CC(CC(C3)C1)C2` (centres undefined), the activation is -3.81%.

For `CCOc1ccccc1NC(=O)Cn1ncc2ccc([N+](=O)[O-])cc21`, the activation was -5.27%. In the case of `COc1cc(C2C(C(=O)Nc3ccc(F)cc3)=C(C)Nc3nc(CCCO)nn32)cc(OC)c1OC` (centres undefined), the activation was -9.9%. The figure for `COc1ccc(Cn2c(O)c(/C=C3/C=CC=N3)c(=O)[nH]c2=O)cc1` is 25.7% (active); for `Cn1ccc(=Nc2ccc(NC(=O)c3ccc(N=c4ccn(C)c5ccc([N+](=O)[O-])cc45)cc3)cc2)cc1` it is 62.2% (active); for `Cc1nn(C)cc1S(=O)(=O)N1CCN(c2ccc(F)cc2)CC1` it is -3.96%. The figure for `Cc1ccc(-c2cnc(NC(=O)CCC(=O)N(C)Cc3ccccc3)n2C)cc1` is -2.74%. `Cc1oc(-c2cccc(Cl)c2)[n+]([O-])c1C`: the activation was 7.9%.

As for `COc1cccc(/C=C2/SC(=S)N(CC(=O)NC3C=CS(=O)(=O)C3)C2=O)c1` (centres undefined), the activation was 35.9% (active). Take `Cc1ccc(OCC(=O)Nc2ccccc2C(=O)NC2CC2)cc1C`: the activation was 36.7% (active). `CC(=O)Nc1ccc(Nc2c3ccccc3nc3ccccc23)cc1`: the activation is 107% (active).

With `CCOC(=O)CCC(NC(=O)c1ccc(CNc2nc3cc(C(F)(F)F)ccc3nc2C(=O)OCC)cc1)C(=O)OCC` (centres undefined), the activation was -4.97%. To `COC(=O)CC1=NN(c2nc(C)cc(C)n2)C(=O)C1` belongs 0.664%; to `Cn1c(=O)c2c(nc(Br)n2CCSc2nc3ccccc3o2)n(C)c1=O`, 1.42%. For `CCOc1ccc2[nH]c(C(=O)N/N=C/c3cccc(OC)c3OC)cc2c1`, the activation was -5.75%. As to `COc1ccc(S(=O)(=O)NCCOc2ccccc2)cc1F`, the activation was 7.41%.

Regarding `Cc1cccc(C)c1NC(=S)N(Cc1cccnc1)Cc1ccccc1Cl`, the activation was 2.24%. The figure for `COc1ccc(/C=C/C(=O)Nc2c(C)nn(C)c2C)cc1COc1ccc(Br)cc1` is 21.7% (active).

Turning to `CCCOc1ccc(/C=N/NC(=O)C2CC2)c(OCCC)c1`, the activation was -10.6%. For the compound `Cc1ccc(NC(=O)COc2ccc(/C=N\NC(=O)c3cccnc3)cc2)cc1C`, the activation is 82.7% (active). The figure for `COc1cccc(/C=N/NC(=O)CNC(=O)c2ccc(S(=O)(=O)N3CCOCC3)cc2)c1OC` is 1.33%; for `Cc1sc2nc(CSCC(=O)Nc3c(Cl)cccc3Cl)[nH]c(=O)c2c1C` it is 32.5% (active); for `Cc1cccc(C)c1NC(=O)c1ccc(CN2CCc3ccccc3C2)cc1` it is 5.39%.

With `CCN(CC(=O)NCc1ccc(F)cc1)S(=O)(=O)c1ccc(Cl)s1`, the activation is 6.54%. For the compound `COC(=O)c1ccc(S(=O)(=O)N2CCc3ccccc3C2)cc1`, the activation is -1.34%.

As to `Cc1nnc(NC(=O)C(c2ccccc2)c2ccccc2)s1`, the activation is -0.437%. In the case of `C#CCOCCOCCOCCNc1nc(N2CCN(C(=O)[C@H](Cc3ccc(O)cc3)n3cc(C(N)CC(C)C)nn3)CC2)nc(N2CCN(C(=O)[C@H](CCC(=O)O)n3cc(C(N)[C@H](C)CC)nn3)CC2)n1` (some centres undefined), the activation is 2.04%.

Consider `Nc1ccc(C(=O)OCC(=O)NC2CCS(=O)(=O)C2)cc1[N+](=O)[O-]` (centres undefined), for which the activation is -1.21%.

Take `CCn1c(=O)c2cc(C(=O)Nc3cccc(C(C)=O)c3)sc2c2ccccc21`: the activation was 73.2% (active). To `O=C(NCc1cccnc1)C(=O)Nc1nc(-c2ccccc2)cs1` belongs -5.18%; to `CCCc1cc(=O)[nH]c(SCC(=O)Nc2sc3c(c2C#N)CCCC3)n1`, -10.9%. For `CCN1C(=NCCc2cccnc2)N[C@@H](c2ccccc2)C(C(=O)OC)=C1C`, the activation is -0.917%. To `CCc1ccc2nc(N(CCCN(C)C)C(=O)c3ccc4c(c3)OCCO4)sc2c1` belongs -10.5%; to `COc1ccc2c(c1)c(C(=O)N/N=C/c1cccs1)c(C)n2C`, -3.67%; to `COc1ccccc1-n1c(=S)[nH]c2c(sc(=S)n2-c2ccc(C)cc2C)c1=O`, -9.95%. As for `COC(=O)c1ccc2c(c1)S(=O)(=O)NC(=NCCCN1CCOCC1)S2`, the activation is 0.881%. Take `COC(=O)CNC(=O)c1ccc(OC2CCN(C(=O)C3CC3)CC2)cc1`: the activation was 4.73%.

Regarding `Cc1cc(OCC(=O)N(C)c2c(N)n(Cc3ccccc3)c(=O)[nH]c2=O)c(C(C)C)cc1Cl`, the activation was 30.7% (active). The figure for `Cc1ccc2occ(/C=N/NC(=O)c3ccccc3C)c(=O)c2c1` is -9.18%; for `NC(=O)c1cc(-c2cccnc2)nc2ccc(Br)cc12` it is 0.097%. To `Nc1nc(NCCCN2CCOCC2)nc(Nc2ccccc2)c1[N+](=O)[O-]` belongs 4.67%.

Take `CC1C(=O)Nc2ccccc2N1C(=O)c1ccc(F)cc1F` (centres undefined): the activation is 1.98%. Take `COc1ccc(-n2cnnc2SCC(=O)Nc2cccc([N+](=O)[O-])c2)cc1`: the activation was 9.7%. To `CC(=O)c1ccc(S(=O)(=O)N2CCC(Oc3ccc(-n4cnnn4)cc3)CC2)cc1` belongs 12.7%.

For `COC(=O)c1ccc(C2C(Oc3ccccc3C)C(=O)N2CCc2ccc(OC)c(OC)c2)cc1` (centres undefined), the activation is -14.8%. The figure for `CC(=O)Nc1ccc(Nc2c([N+](=O)[O-])cc(S(C)(=O)=O)cc2[N+](=O)[O-])cc1` is 9.05%; for `O=C(N/C(=C\c1ccc([N+](=O)[O-])cc1)C(=O)N1CCCCC1)c1ccco1` it is -1.72%; for `COc1cccc(CN(C)CC(=O)Nc2sc3c(c2C#N)CCC3)c1` it is -3.77%. For the compound `CC1(C)Oc2ccc(C(=O)N3CCOCC3)cc2N(CC(=O)Nc2ccccc2)C1=O`, the activation is -4.29%.
